Drawing on PubChem BioAssay AID1376 (SRMLSC, 2008), this text covers inhibition for 99 molecules.

Out of some 220,000 compounds screened, about 530 (0.24%) were called active. No stated cut-off is given here; in the data, active means inhibition above about 13%; inconclusive means no clear call, values can overlap the other calls; inactive means below that. The full list was thinned out, with actives kept by preference. Potency and affinity values are given separately.

This experiment deals with Bifunctional protein GlmU (Mycobacterium tuberculosis (strain ATCC 25618 / H37Rv)) (UniProt P9WMN3). Kind of experiment: inhibition of mycobacterial GlmU enzyme – biochemical, glucosamine-1-phosphate acetyltransferase (AID 1376).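 Further: 0% = complete reaction with vehicle and 100% = reaction without substrate.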 As to conditions: M. tuberculosis GlmU acetyltransferase enzyme assay; hits give high values;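 tested at 30 µM in the primary screen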.
Bifunctional protein GlmU (Mycobacterium tuberculosis (strain ATCC 25618 / H37Rv)), sequence (P9WMN3 whole entry, looked up): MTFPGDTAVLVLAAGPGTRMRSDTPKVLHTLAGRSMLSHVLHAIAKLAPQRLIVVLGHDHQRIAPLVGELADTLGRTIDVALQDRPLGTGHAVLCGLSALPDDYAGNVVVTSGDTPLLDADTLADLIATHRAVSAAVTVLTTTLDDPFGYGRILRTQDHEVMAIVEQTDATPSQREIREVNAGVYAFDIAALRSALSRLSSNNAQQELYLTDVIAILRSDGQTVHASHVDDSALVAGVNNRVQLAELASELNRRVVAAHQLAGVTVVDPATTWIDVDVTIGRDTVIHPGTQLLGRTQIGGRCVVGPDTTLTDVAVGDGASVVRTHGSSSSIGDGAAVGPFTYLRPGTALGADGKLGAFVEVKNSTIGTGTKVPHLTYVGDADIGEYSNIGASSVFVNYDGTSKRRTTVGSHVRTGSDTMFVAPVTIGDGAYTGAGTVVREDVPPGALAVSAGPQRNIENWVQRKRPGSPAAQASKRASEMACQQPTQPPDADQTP
With `CCC(=O)N(Cc1cc2cc(C)c(C)cc2[nH]c1=O)C1CCCCC1`, the inhibition is -7.37% (inactive).
The figure for `O=C(NC(Oc1ccccc1)C(Cl)(Cl)Cl)c1ccccc1` (centres undefined) is 2.49% (inactive).
The figure for `C/C(=N\OCc1ccc(C#N)cc1)c1cc2ccccc2o1` is 14% (active); for `CCOC(=O)CSc1nnc(-c2ccc3ncccc3c2)n1C` it is 0.08% (inactive).
The figure for `O=C(CNc1cccc(C(F)(F)F)c1)N/N=C/c1cccc(Br)c1` is -0.17% (inactive).
For `CN(C(=O)CCc1nnc(Cc2ccc(-c3ccccc3)cc2)o1)C1CCOCC1`, the inhibition is 2.22% (inactive).
`CCN(CC)c1ccc(/C=N/N2CCN(Cc3ccccc3)CC2)c(O)c1`: the inhibition is -0.12% (inactive).
The figure for `COC1=C(OC)C(=O)C(CCCCCCCCCCO)=C(C)C1=O` is -5.02% (inactive).
The figure for `CC(C)(CN1CCN(c2ccccc2)CC1)NS(=O)(=O)c1ccccc1` is -4.3% (inactive); for `Cc1c(Br)c(=O)oc2c(C)c(O)ccc12` it is -1.97% (inactive); for `O=C1NC(Cc2c[nH]c3ccccc23)C(=O)N1Cc1ccc(CN2C(=O)NC(Cc3c[nH]c4ccccc34)C2=O)cc1` (centres undefined) it is 3.5% (inactive).
For `C/C=C(\C)C(=O)Nc1cccc(C2=NOC3(C2)C[C@H](C(N)=O)N(C(=O)C(c2ccccc2)c2ccccc2)C3)c1` (some centres undefined), the inhibition was 4.35% (inactive).
Then `COCCCN1C(=O)CS/C1=N\S(=O)(=O)c1ccccc1`, with 5.52% (inactive); and `CC(/C=C1\SC(=S)N(NS(=O)(=O)c2ccccc2)C1=O)=C\c1ccccc1`, with 5.96% (inactive).
With `O=[N+]([O-])c1cc(S(=O)(=O)N2CCCC2)ccc1N/N=C/c1cccnc1`, the inhibition was -1.08% (inactive).
The figure for `COc1ccc(OC)c2c1C(=O)C(Cl)=C(Cl)C2=O` is 15.7% (active); for `COC(=O)Nc1ccc(S(=O)(=O)NCCCCCC(=O)O)cc1` it is -5.41% (inactive).
Then `CCCCn1c(CNC(=O)C23CC4CC(CC(C4)C2)C3)nnc1SC(C)CC` (centres undefined), with -3.15% (inactive).
Then `CSC1=NSC2=NC(=O)/C(=C/c3coc4ccc(O)cc4c3=O)C(=N)N12`, with 21.3% (active).
Take `Cc1noc(C)c1COC(=O)C(c1ccccc1)c1ccccc1`: the inhibition is -2.73% (inactive).
Regarding `NC(=O)Nc1cccc2ccccc12`, the inhibition is 14.6% (active).
Then `C/C(=N\NC(=O)c1ccc(F)cc1)c1cccc(NC(=O)c2ccco2)c1`, with 1.13% (inactive).
Then `O=S(=O)(NCc1ccc(F)cc1)c1ccc2c(c1)OCCO2`, with 4.82% (inactive); and `O=c1cc[nH]c2c(C(F)(F)F)cccc12`, with 2.39% (inactive); and `O=C(c1ccccc1)c1ccccc1C(=O)N1CCCC1`, with 13.3% (active).
For the molecule `O=C(O)[C@@H](O)[C@H](O)C(=O)O`, the inhibition is 2.76% (inactive).
The figure for `CCc1ccc(OCC(=O)c2c(O)c3ccccc3oc2=O)cc1` is -0.96% (inactive); for `COCC(C)n1c(C)cc(C(=O)CSc2nnc(Nc3ccccc3F)s2)c1C` (centres undefined) it is 1.64% (inactive); for `O=C(O)c1cc([N+](=O)[O-])ccc1C(=O)Nc1ccccc1` it is 0.35% (inactive).
As for `Cc1nn(-c2ccc(Cl)cc2)c(NC(=O)C(C)C)c(-c2ccccc2)c1=O`, the inhibition was -2.2% (inactive).
As for `Cc1ccc(C(C)C)cc1NC(=O)Nc1ccc([N+](=O)[O-])cc1`, the inhibition was -2.4% (inactive).
Then `CCc1ccc(NS(=O)(=O)c2ccc3[nH]cc(C(=O)N(C)Cc4ccco4)c(=O)c3c2)cc1`, with 1.75% (inactive); and `CCN1CCN(c2cc(C)c3cc(NC(=O)c4ccccc4F)ccc3n2)CC1`, with -4.15% (inactive); and `COc1ccc(C(=O)NC2(C(F)(F)F)C(=O)Nc3c2c(=O)[nH]c(=O)n3CCc2ccc(OC)c(OC)c2)cc1` (centres undefined), with -0.41% (inactive).
Then `CCS(=O)(=O)Nc1cccc(-c2nc3cccnc3s2)c1`, with 14.4% (active).
`CC1=NN(C(=O)CSCc2ccccc2)C(O)(c2ccc(Cl)cc2)C1` (centres undefined): the inhibition was 0.2% (inactive).
Then `Cc1ccc(N(CC(=O)N/N=C/c2cc(C)n(-c3ccccc3)c2C)S(C)(=O)=O)c(C)c1`, with 1.57% (inactive); and `Cc1ccc(C(=O)C2CCN(CC(=O)NC3CCCCC3)CC2)cc1`, with 1.4% (inactive).
With `CCc1c(O)nc(SCC(=O)NCc2ccco2)[nH]c1=O`, the inhibition was -0.2% (inactive).
In the case of `O=C1NN(c2ccccc2)C(=O)/C1=C/c1ccc(Sc2ccc(Cl)cc2)o1`, the inhibition is 4.82% (inactive).
Regarding `O=C(NCCC1CC1(Cl)Cl)Nc1ccccc1` (centres undefined), the inhibition is 2.82% (inactive).
Then `Cc1nc2cccc(C(=O)NC3CCCCC3)c2o1`, with 14.4% (active); and `CC(=O)c1ccc(N2CCN(C(=S)Nc3ccccc3F)CC2)cc1`, with -4.01% (inactive).
The figure for `O=c1[nH]c(/C=C/c2cccnc2)c([N+](=O)[O-])c(=O)[nH]1` is -1.57% (inactive); for `O=C(O)C(c1ccccc1)C1(O)CCCC1` (centres undefined) it is 13.3% (active).
The figure for `Cc1ccc(C2=CSC3=NS(=O)(=O)CCN23)cc1` is -2.55% (inactive); for `CC(Sc1ncc(C(F)(F)F)cc1Cl)C(=O)NC(N)=O` (centres undefined) it is -5.25% (inactive); for `CC(=O)c1ccc2c(c1)C1C(Cl)C(Sc3ccccc3[N+](=O)[O-])CC1C(C(=O)O)N2` (centres undefined) it is 13.1% (active).
Regarding `Cc1ccc(-n2nc3c(c2NC(=O)c2c(-c4ccccc4Cl)noc2C)CSC3)cc1`, the inhibition was 4.33% (inactive).
Then `O=C(CSc1ccccn1)N/N=C/c1cc([N+](=O)[O-])ccc1O`, with 4.16% (inactive); and `COC(C/C=C\[C@H](O)COCc1ccccc1)OC`, with 6.23% (inactive).
The figure for `CC(C)Oc1ccc(C2CC(=O)NC3=C2C(=O)CCC3)cc1` (centres undefined) is -5.28% (inactive); for `Cc1cc(NC(=O)CSC2=Nc3ccccc3C3=NC(Cc4ccccc4)C(=O)N23)n[nH]1` (centres undefined) it is -1.18% (inactive); for `CC1(C(=O)OCC(=O)Nc2ccc(C(N)=O)cc2)CC1(Cl)Cl` (centres undefined) it is -0.58% (inactive).
The figure for `CC1(C)Cc2cccc(OCC(=O)N3CCN(S(=O)(=O)c4ccc(F)cc4)CC3)c2O1` is -1.15% (inactive); for `Cc1nccn1CCCN1C(=O)OC2(CCCCC2)C1(C)O` (centres undefined) it is -0.12% (inactive).
Regarding `Cc1ccc(C[n+]2cccc(-c3ccccc3)c2)c(C)c1`, the inhibition is -2.52% (inactive).
Then `COc1cc(CNCc2c[nH]c3ccccc23)cc(OC)c1`, with 0.77% (inactive); and `O=CC(Br)P(=O)(N1CCOCC1)N1CCOCC1` (centres undefined), with 13.9% (active); and `CC(=O)Oc1ccccc1N(C(C)=O)S(=O)(=O)c1cccc([N+](=O)[O-])c1`, with 2.75% (inactive).
For `O=C(NCc1ccc(C(=O)N2CCC3(CC2)OCCO3)cc1)c1ccc2c(c1)OCO2`, the inhibition was 18.9% (active).
Then `Clc1ccc(Cn2cnc3ccccc32)cc1`, with -0.58% (inactive); and `COC(=O)CCSC(=S)N1CCOCC1`, with -0.58% (inactive).
For the molecule `c1ccc(CSc2ccc(-c3cccnc3)nn2)cc1`, the inhibition was -0.08% (inactive).
The figure for `Cn1cnc([N+](=O)[O-])c1Cl` is 2.48% (inactive); for `COc1cc(C(=O)Nn2c(O)c(C3=c4ccccc4=NC3=O)sc2=S)ccc1O` it is 4.03% (inactive).
The figure for `Cc1ccc(C(=O)COC(=O)CNC(=O)C(c2ccccc2)c2ccccc2)cc1[N+](=O)[O-]` is 30.6% (active); for `O=C(CSCc1ccccc1F)NCc1ccc(F)cc1` it is -1.92% (inactive).
The figure for `COc1ccc(NC(=O)c2cccs2)cc1` is -2.83% (inactive).
As for `O=C(O)c1cccc(N/N=C/c2cccs2)c1`, the inhibition is 4.35% (inactive).
Then `Cc1cc(=O)cc(C)n1-c1ccc(Cl)cc1`, with 1.93% (inactive); and `COc1ccc(NC(=O)C(c2ccccc2)c2ccccc2)cn1`, with -4.39% (inactive); and `Cc1c(-c2ccco2)[n+](=O)c2c(n1[O-])CCC2`, with 14.9% (active).
Then `CC(NC(=O)c1ccco1)C(=O)OCc1cccc(Cl)c1` (centres undefined), with 2.75% (inactive); and `CCN(c1ccccc1)S(=O)(=O)c1ccc(OC)c(NC(=O)CN(C)C)c1`, with -3.46% (inactive).
On to `Cc1ccc(N=CC2=C(O)CC(C)(C)CC2=O)nc1`, for which the inhibition is 0.57% (inactive).
The figure for `Cc1ccc(NC(=O)C2c3ccccc3Oc3ccccc32)nc1` is -2.94% (inactive); for `N#Cc1cccc(N=c2ssnc2Cl)c1` it is -3.05% (inactive); for `CCN1CCN(C(=O)C23CCC(C)(C(=O)C2Br)C3(C)C)CC1` (centres undefined) it is 5.77% (inactive).
The figure for `Cc1ccc(N=Nc2c(=O)[nH]n3c(=O)cc(C)[nH]c23)cc1` is 9.14% (inactive).
As to `COc1ccc(OC)c(C(c2c(O)c3ccccc3oc2=O)c2c(C)n(C)n(-c3ccccc3)c2=O)c1` (centres undefined), the inhibition was 13.2% (active).
The figure for `O=C(O)c1ccccc1/C=N/NC(=O)C1CCCCC1` is 1.79% (inactive); for `Cc1cc(/C=N/Nc2ccc([N+](=O)[O-])cn2)c(C)n1-c1ccc(C(=O)O)cc1` it is 18.4% (active); for `COc1ccc2ccccc2c1C1CC(=O)N2CN(C3CCCCC3)CSC2=C1C#N` (centres undefined) it is 7.17% (inactive).
The figure for `CC(C)c1cc(NCC2CCCO2)n2c(nc3ccccc32)c1C#N` (centres undefined) is 5.33% (inactive).
Then `Cc1ccc(CCNC(=O)CCS(=O)(=O)c2ccc(Br)cc2)cc1`, with -0.29% (inactive); and `O=C(CCC(=O)c1ccc(Oc2ccccc2)cc1)Nc1cccc(Cl)c1`, with 3.77% (inactive); and `Nc1ccc(Nc2ccccc2)c(S(=O)(=O)O)c1`, with 36.2% (active).
With `COc1cccc(NC(=O)C(Sc2nnc(Nc3ccccc3C)s2)c2ccccc2)c1` (centres undefined), the inhibition is -3.98% (inactive).
Then `CCN(CC)C(=S)SCC(=O)c1ccccc1`, with 2.19% (inactive); and `CCCCNC(=O)CNC(=S)N(Cc1ccccc1)Cc1cccs1`, with 4.12% (inactive); and `CCOC(=O)NC(NCc1ccccc1)(C(F)(F)F)C(F)(F)F`, with -2.58% (inactive).
Then `O=C(Nc1ccc2nc(-c3ccco3)c(-c3ccco3)nc2c1)N1CCCCCC1`, with 14.8% (active); and `O=C(N/N=C/C=C/c1ccco1)/C(=C/c1ccccc1)NC(=O)c1ccccc1`, with 3.94% (inactive); and `COc1cc(N=c2ssnc2Cl)cc(OC)c1`, with 12.8% (inactive).
Turning to `CCCCN(CC(=O)NCc1ccc(F)cc1)C(=O)c1ccco1`, the inhibition is -1.73% (inactive).
The figure for `COc1ccc(C2(C)NC(=O)N(CC(=O)Nc3ccc(-c4nc5ccc(C)cc5s4)cc3)C2=O)cc1` (centres undefined) is -4.16% (inactive); for `CCOC(=O)c1ccc(NC(=S)N2CCC(C(N)=O)CC2)cc1` it is 6.36% (inactive).
Then `Cc1cccc(C)c1NS(=O)(=O)c1ccc2c(c1)NC(=O)CO2`, with 7.49% (inactive).
